Source: PubChem BioAssay AID598 (SRMLSC, 2007)
The campaign covered roughly 85,000 compounds. About 5,100 (6%) were called active. The list comes from a sample in which actives are over-represented; it also holds similar structures and randomly drawn compounds. Unmarked numbers belong to inactive results.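 How the source made its calls: active means viability at or below 40%; inactive means viability above 40%.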

Test: H69AR cell viability reduction – human, 86K library, primary screen (AID 598);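 further: multidrug resistant small cell line overexpressing MRP-1 efflux transporter; 100% = mean luminescence of untreated control wells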
Settings: H69AR lung tumor viability, ATP luminescence, 72 h; at 10 µM; stronger effect = lower value

SMILES | viability
O=C(NC1CCCC1)C(c1ccccn1)N(C(=O)c1csnn1)C1CCCC1 (configuration not stated) | 81.2%
COc1ccc(CN(C(=O)CSc2nnc(-c3ccc(OC)c(OC)c3)o2)c2ccc(F)cc2)cc1 | 65.2%
Cn1nc(-c2ccccc2)c(-c2nc(-c3ccc(Cl)cc3)no2)c1Cl | 34.3% (active)
COc1ccc(-c2nn(-c3ccccc3)cc2C(=O)Nc2nc(CC(C)=O)ns2)cc1 | 86.5%
CCN(c1ccccc1)S(=O)(=O)c1ccc(NC(=O)C(C)(C)C)cc1 | 34.8% (active)
COc1ccccc1NC(=O)/C=C/C(N)=O | 2.11% (active)
COc1cc(S(=O)(=O)N(Cc2cccs2)C2CC2)ccc1-n1cnnn1 | 68%
CC(C)CC(=O)Nc1cc(C(F)(F)F)ccc1N1CCOCC1 | 80.6%
CCN(CC)C(=O)CSc1nnc(-c2cccc(OC)c2)o1 | 76.1%
CN(Cc1ccccc1)C(=O)COc1ccccc1 | 97.9%
CN1C(=O)C(CC(N)=O)N(NC(=O)c2ccc(Cl)cc2)C1=S (configuration not stated) | 98%
CCn1c(SCC(=O)Nc2nc3ccc(OC)cc3s2)nnc1-c1ccoc1C | 58.8%
O=C(O)CSCc1ccc(C(=O)O)o1 | 96.9%
CC1CN(S(=O)(=O)c2ccccc2)C(C)CN1S(=O)(=O)c1ccccc1 (configuration not stated) | 101%
CCOc1ccc2c(c1)C(c1ccc(C)cc1)=NNC(c1ccc(C)cc1)=N2 | 21% (active)
Cc1ccc(C(=O)Nc2ccccc2C(=O)NC2CCCCC2)cc1S(=O)(=O)N1CCOCC1 | 73%
O=C(OCC#CCSc1nnc(-c2ccncc2)o1)c1sc2ccccc2c1Cl | 2.76% (active)
CCOC(=O)c1cnc(SCC(=O)NCc2ccco2)nc1N | 91.3%
Cc1cccc(-n2c(N)c(C(=O)N3CCN(C)CC3)sc2=S)c1 | 94.4%
CCOc1ccc(Cn2nnc(C(=O)NCc3ccccc3)c2N)cc1 | 90.5%
Cc1cccn2c(=O)c(/C=C(\C#N)S(=O)(=O)c3ccc(Cl)cc3)c(N3CCC(C(N)=O)CC3)nc12 | 82.2%
O=C(c1cc2sccc2n1Cc1ccc(F)cc1)N1CCc2ccccc21 | 76%
CCC(O)CNc1nc(-n2nc(C)cc2C)nc2sc3c(c12)CC(C)(C)OC3 (configuration not stated) | 44.6%
Cn1c(NN)nc2sc3c(c2c1=O)CCC3 | 96.5%
CCn1c(C)nc2c1C(=O)c1ccccc1C2=O | 69.1%
Cc1ccc(OCc2nnc(NC(=O)OCC(C)C)s2)cc1 | 102%
COc1cccc2sc(Nc3nc(C)c(C(C)=O)s3)nc12 | 32.5% (active)
